Screens as filed in PubChem.
Most compounds without a hit are left out; they make up all but 2.9% or so of the library.
CF NFkB inh – blocks PAF-induced NF-kB reporter in cystic fibrosis cells. KKLEB NF-kB-GFP reporter, GFP fluorescence overnight. inhibition, % at 5 µM. actives 0.86% (n = 360,000). AID 588850;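 active = at least 50% inhibition at 5 µM, scaled per plate between neutral and stimulator controls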;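 note: PAF is a Pseudomonas aeruginosa culture filtrate used as stimulus; plate controls were PAF-stimulated DMSO wells for no effect and unstimulated DMSO wells for full effect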
KKLEB cytotox – CF airway cell cytotoxicity counter-screen; AID 602141; activity change (cytotoxicity), % at 5 µM; actives 0.36% (n = 360,000); KKLEB CF airway cells viability, ATPlite luminescence, overnight; stronger effect = lower value; cells stimulated with P. aeruginosa culture filtrate;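 active = corrected activity change at or below -50% at 5 µM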
Peg3 promoter – reduces Peg3 promoter-driven luciferase expression in HeLa. inhibition, % at 20 µM. AID 588405. actives 1.7% (n = 360,000). HeLa PEG-Prom luciferase reporter, luminescence, overnight;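 active = inhibition of at least 50% at 20 µM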
LMP1 NFkB inh – reduces LMP1-driven NF-kappaB luciferase signal; AID 504558; LMP1-induced NF-kappaB luciferase reporter cells, luminescence; actives 0.69% (n = 350,000); inhibition, % at 12.5 µM; in the data active = inhibition above about 41%;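 note: 0% = neutral control wells and 100% = reference inhibitor control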
TRPM1 prom inh – reduces MITF-dependent TRPM1 promoter luciferase signal; SK-MEL-5 TRPM1 promoter luciferase, 24 h; inhibition, % at 12.5 µM; actives 0.83% (n = 330,000); AID 488899;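 active = mean inhibition across replicates of 60% or more, whatever share of single replicates reaches that level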
Shn3 3UTR inh – reduces Shn3 3'UTR luciferase signal in osteoblasts | actives 0.52% (n = 360,000) | AID 588674 | Clone20 osteoblast Shn3 3'UTR firefly luciferase, 24 h | inhibition, % at 12.5 µM;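 active = mean inhibition of at least 75% with every replicate also reaching 75%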;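 note: 0% = median of neutral control wells and 100% = pilot-screen positive control compound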
CF NFkB inh conf – confirmation of cystic fibrosis induced NF-kB inhibitors; shares compounds with CF NFkB inh; KKLEB CF airway cells, PAF-induced NF-kB-GFP fluorescence, overnight; inhibition, % at 5 µM; actives 64% (n = 1,300); AID 602472; in the data active = inhibition above about 40%;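 note: stimulus PAF is a Pseudomonas aeruginosa filtrate and not platelet activating factor; plate controls were DMSO wells with stimulus for no effect and unstimulated DMSO wells for full effect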
* hit, by the source's call; ? = inconclusive; . = not tested or not shown.

SMILES	CF NFkB inh	KKLEB cytotox	Peg3 promoter	LMP1 NFkB inh	TRPM1 prom inh	Shn3 3UTR inh	CF NFkB inh conf
CCCCc1nnc(SCc2ccc(OCC)cc2)n1N	3	13	7	-4	2	-12	.
O=C(N/N=C/c1coc2ccc(Cl)cc2c1=O)c1ccc(O)cc1	51*	-10	16	-4	13	18	16
Nc1cccc2c1C(=O)N(C(=O)/C=C/c1cccc(F)c1)C2=O	52*	-9	80*	29	35	-14	-11
O=C(Nc1cccc(OC(F)(F)F)c1)C1Cc2c(-c3ccccc3Oc3ccccc3)ccnc2O1 (centres undefined)	30	-20	35	.	.	41	.
Cc1ccc(-n2nnnc2Sc2ccc(S(=O)(=O)NCCN(C)C)cc2[N+](=O)[O-])cc1	91*	-31	100*	47*	92*	-46	51*
Cc1ccc2nc(C(Cl)(Cl)Cl)nc(N/N=C/c3ccncc3)c2c1	-2	12	13	-7	-6	2	.
Cc1[nH]c2ccccc2c(=O)c1C(=O)/C=C/c1ccccc1	60*	-28	105*	24	85*	50	46*
CC(=O)Nc1cccc(NC(=O)c2cc(-c3cccnc3)nc3ccc(Br)cc23)c1	84*	-44	61*	-10	8	24	57*
Nc1cccc2c1C(=O)N(C(=O)/C=C/c1cccc(Br)c1)C2=O	56*	22	54*	-11	27	-4	-67
CCNC(=O)C1(C)CCCN(Cc2cc(-c3ccccc3)n(C)n2)C1 (centres undefined)	13	5	-3	.	.	9	.
COc1ccc(N=Cc2cc3c(cc2O)OC(N)=C(C#N)C3c2ccccc2)cc1 (centres undefined)	56*	14	20	1	11	41	85*
O=C(/C=C/c1ccc([N+](=O)[O-])cc1)c1ccccc(=O)c1O	68*	-9	107*	19	69*	59	-88
Cc1ccc(Cc2cnc(NC(=O)/C(C#N)=C/c3ccc(-c4ccccc4[N+](=O)[O-])o3)s2)cc1	52*	-50	36	1	3	18	-2
C[C@@H]1[C@@H](Sc2ccccc2)CC(=O)O[C@@H]1c1ccc(-c2ccccc2)cc1	62*	-48	97*	2	11	-24	-74
COc1cc(C2c3cc4c(cc3C3OC(=O)C2C3CO)OCO4)cc(OC)c1OC (centres undefined)	53*	-37	-1	-2	.	16	75*
CCCCOC(=O)/C=C\C(=O)NC(N)=O	57*	-10	11	2	2	39	-15
Cc1ccc(Nc2nc3nonc3[nH]c2=O)cc1Cl	52*	-35	1	1	-7	-36	81*
CN(Cc1ccc(Cl)c(Cl)c1)C(=O)C1CC(=O)N(c2ccc3c(c2)OCCO3)C1 (centres undefined)	-6	1	5	0	.	-14	.
O=C(/C=C/c1cccc([N+](=O)[O-])c1)NC(=S)Nc1ccc(CN2CCOCC2)cc1	67*	-34	21	-18	0	38	55*
OC(c1ccc(Cl)cc1)c1ncc(-c2ccccc2Cl)[nH]1 (centres undefined)	-5	-3	-49	.	.	-26	.
CNC(=O)C[C@@H]1C(=O)N(CCc2ccccc2)CC1(C)C	4	-10	-20	1	.	-18	.
C=C(C)[C@@H]1CCC2(C(=O)O)CC[C@]3(C)[C@H](CC[C@@H]4[C@@]5(C)CCC(=O)C(C)(C)[C@@H]5CC[C@]43C)[C@@H]12 (some centres undefined)	63*	-17	8	49*	10	-18	64*
C[C@]12CCC(O)CC1CCC1C2CC[C@]2(C)C(c3cc(C(F)(F)F)n[nH]3)CCC12 (some centres undefined)	56*	-37	101*	13	9	10	71*
O=C(O)c1cnc2ccc(Cl)cc2n1	17	-7	12	7	.	-13	.
C=Cc1ccc(CC2(C)C(=O)Nc3ccc(-c4cccnc4)cc32)cc1 (centres undefined)	74*	-25	32	.	.	27	87*
SMILES	CF NFkB inh	KKLEB cytotox	Peg3 promoter	LMP1 NFkB inh	TRPM1 prom inh	Shn3 3UTR inh	CF NFkB inh conf
CC(O)(c1cccc(F)c1)c1nc(-c2cnc3ccccc3c2)cs1 (centres undefined)	8	1	-165	.	.	43	.
CC(=O)OCCCNc1cc(Sc2ccc(Cl)cc2)c2nonc2c1[N+](=O)[O-]	70*	-8	103*	27	75*	?	53*
O=C(NCc1ccc(Cl)c(Cl)c1)c1cc(C2CCCCN2C(=O)c2ccccc2)on1 (centres undefined)	25	-15	15	.	.	12	.
Cn1nnnc1Sc1ncnc2scc(-c3ccc(C#N)cc3)c12	77*	-48	103*	57*	92*	80	3
O=C(N/N=C/c1ccc(C(F)(F)F)cc1)c1ccc(O)cc1	-7	1	-132	-28	-39	-12	.
c1ccc(CNc2nc(-c3ccccn3)nc3ccccc23)cc1	16	-1	47	27	27	64	.
O=C(NC(=S)Nc1cccc2[nH]ncc12)c1ccccc1	62*	9	-215	8	-62	-53	21
CCOc1cc(Br)c(Br)c(C=Nc2ccc(NC(C)=O)cc2)c1O	69*	-1	32	-3	8	-21	61*
Cc1ccc(CNC(=O)C2CCC(=O)N(Cc3cccc(F)c3)C2)s1 (centres undefined)	-5	1	-18	0	.	-21	.
COc1ccc(-c2ccc(C(=O)Nc3cc(OC)c(OC)c(OC)c3)c3occc23)c(C)c1	7	-8	30	.	.	24	.
CCCCCOC(=O)c1[nH]c2c(c1C)C(=O)CC(c1ccco1)C2 (centres undefined)	52*	-47	-21	7	47	92*	85*
CCCCCC(=O)OCc1ccc(C2=CC(=O)CC(C)(C)C2=O)cc1	-11	-2	13	-4	.	0	.
O=C(NC(Cc1c[nH]c2ccccc12)C(=O)O)OCC1c2ccccc2-c2ccccc21 (centres undefined)	-31	9	3	.	.	-8	.
CCCCCCCC(=O)NNC(=O)Cc1ccccc1	-19	8	2	9	11	2	.
CC(=O)c1ccc(NC(=O)Nc2ccc3c(c2)N(C)C(=O)CS3)cc1	72*	-34	-14	3	-16	-15	53*
O=C(O)C(=Cc1ccc([N+](=O)[O-])cc1)c1cccc(Cl)c1	-15	7	5	5	.	4	.
